Laboratory results as given in PubChem BioAssay AID1259421 (Broad Institute, 2018).
Several values for one entry are separate records, joined by “and”; a condition that tells them apart may be missing. Identical values can stand only once. Out of some 6,400 compounds screened, about 610 (9.5%) were called active. No stated cut-off is given here; in the data, active means activity change below about -70%; inconclusive means no clear call, values can overlap the other calls; inactive means above that. The list comes from a sample in which actives are over-represented; it also holds similar structures and randomly drawn compounds. Where a structure was tested more than once in an assay, its records may differ in their call.

Assay: T. gondii ME49Luc in HeLa cells, luciferase assay, 72 h, no IFN-y (AID 1259421)
Details: stronger effect = lower value, concentration not given here

| Compound | activity change, negative = inhibition |
| --- | --- |
| CO/N=C(\C(=O)N[C@@H]1C(=O)N2C(C(=O)OCOC(=O)C(C)(C)C)=C(C)CS[C@H]12)c1csc(N)n1 | 21.8% (inactive) |
| NC(=O)C1CCCN1C(=O)C(Cc1cnc[nH]1)NC(=O)C1CCC(=O)N1 (configuration not stated) | 2.14% (inactive) |
| CN1CCC(Nc2ncc3ncnc(Nc4ccc(F)c(Cl)c4)c3n2)CC1 | 7.3% (inactive) |
| COc1ccccc1C1(O)CCN(CCCn2c3ccccc3c3ccccc32)CC1 | -73.1% (active) and -52.5% (inactive) |
| CCCCCCCC(=O)O | 9.6% (inactive) and 5.48% (inactive) |
| O=c1[nH]c(=O)n([C@H]2C[C@H](O)[C@@H](CO)O2)cc1Br | 12.7% (inactive) |
| O=S(=O)(c1ccccc1)c1cnc2c(N3CCNCC3)cccc2c1 | 8.53% (inactive) |
| CSc1nc(NC2CCCC2)c([N+](=O)[O-])c(NC2CCCC2)n1 | 15.2% (inactive) and 17.7% (inactive) |
| OCc1c[nH]c2ccccc12 | 2.87% (inactive) and 57.8% (inactive) |
| CN(C)c1ccc(O)c2c1C[C@H]1C[C@H]3[C@H](N(C)C)C(=O)C(C(N)=O)C(=O)[C@@]3(O)C(=O)C1C2=O (some centres not stated) | -2.37% (inactive) and -2.12% (inactive) |
| C=CC(=O)Nc1cccc(OC)c1 | 7.29% (inactive) |
| C[C@@H]1O[C@@H](O[C@H]2[C@H](Oc3cc(O)c4c(=O)cc(-c5ccc(O)cc5)oc4c3)O[C@H](CO)[C@@H](O)[C@@H]2O)[C@H](O)[C@H](O)[C@H]1O | 5.34% (inactive) |
| CN1CC[C@@H](NC(=O)Nc2ccc(C#N)cc2)C[C@@H]1c1nc2ccccc2[nH]1 | 7.93% (inactive) |
| CCOC(=O)[C@H](CCc1ccccc1)N[C@@H](C)C(=O)N1C(=O)N(C)C[C@@H]1C(=O)O | 6.47% (inactive) |
| CCOC(=O)C12CC1/C(=N/O)c1ccccc1O2 (configuration not stated) | 10.1% (inactive) |
| CNc1ncnc2c1ncn2[C@@H]1O[C@H](CO)[C@@H](O)[C@H]1O | 13.6% (inactive) |
| Cn1cc(CNCC2CCN(c3ncc(C(=O)NO)cn3)CC2)c2ccccc21 | -88.1% (active) |
| CC(C)=CCC/C(C)=C/COc1ccc2ccc(=O)oc2c1 | 17.8% (inactive) |
| Cn1cnc(-c2cc3nccc(Oc4ccc(NC(=S)NC(=O)Cc5ccccc5)cc4F)c3s2)c1 | 28.8% (inactive) |
| Cn1ncc(Cl)c1-c1cc(C(=O)N[C@H](CN)Cc2cccc(F)c2)sc1Cl | -49.2% (inactive) |
| COc1ccc2c(c1)OCC(Cc1ccc(OC)c(OC)c1)C2=O (configuration not stated) | -1.15% (inactive) |
| COc1ccc(NS(=O)(=O)c2ccc(I)cc2)cc1N1CCN(C)CC1 | 0.621% (inactive) and -5.09% (inactive) |
| O=C(c1ccc(CN2CCOCC2)cc1)N1CCN(C2CC2)CC1 | 10.6% (inactive) |
| COc1cc2ncnc(Nc3cccc(O)c3)c2cc1OC | 10.5% (inactive) |
| O=C(N/N=C/c1ccc([N+](=O)[O-])o1)c1ccc(O)cc1 | -85.5% (active) |
| CC(=O)O[C@]1(C(C)=O)CC[C@H]2[C@@H]3C=CC4=CC(=O)CC[C@]4(C)[C@H]3CC[C@@]21C | 8.87% (inactive) |

| Compound | activity change, negative = inhibition |
| --- | --- |
| CCCCC(F)(F)C(=O)CC[C@H]1[C@H](O)CC(=O)[C@@H]1CCCCCCC(=O)O | 34.9% (inactive) and 7.68% (inactive) |
| O=c1c2ccccc2nc2n1CCc1c-2[nH]c2ccccc12 | 249% (inactive) |
| c1ccc(C(NCc2cccnc2)(c2ccccc2)c2ccccc2)cc1 | 3.97% (inactive) and 35.4% (inactive) |
| CCC1(c2cnc[nH]2)Cc2ccccc2C1 | 52.1% (inactive) |
| CN(CC(=O)O)C(=N)N | 15.6% (inactive) |
| Cc1cc(-c2cc(O)ccc2Cl)cc2nnc(Nc3ccc(OCCN4CCCC4)cc3)nc12 | -89.7% (active) |
| O=c1[nH]cnc2c1cnn2[C@@H]1O[C@H](CO)[C@H](O)C1O (some centres not stated) | 19.3% (inactive) |
| COC(=O)C1=C(C)NC(C)=C(C(=O)OCCN(C)Cc2ccccc2)C1c1cccc([N+](=O)[O-])c1 (configuration not stated) | 31.7% (inactive) and 1.2% (inactive) |
| CN(C)C(=N)N=C(N)N | 11% (inactive) and -0.508% (inactive) |
| NC(=O)NCCCC(N)C(=O)O (configuration not stated) | 15% (inactive) |
| CCC[C@@H](N[C@@H](C)C(=O)N1[C@@H](C(=O)O)C[C@@H]2CCCC[C@@H]21)C(=O)OCC | 10.1% (inactive) |
| CCN(CC)CCCCN1c2ccccc2Oc2ccc(Cl)cc21 | -10.3% (inactive) and 12.5% (inactive) |
| CCCCCOC(=O)Nc1nc(=O)n([C@@H]2O[C@H](C)[C@@H](O)[C@H]2O)cc1F | -63.1% (inactive) and -62.7% (inactive) |
| CCC(C)(C)C(=O)OC1CC(C)C=C2C=CC(C)C(CCC3CC(O)CC(=O)O3)C21 (configuration not stated) | -4.9% (inactive) |
| C[C@H](NC(=O)/C(C#N)=C/c1ccc(O)c(O)c1)c1ccccc1 | 13.8% (inactive) and 32.8% (inactive) |
| CC1CCC(C(=O)N(c2cc(C#CC(C)(C)C)sc2C(=O)O)C2CCC(O)CC2)CC1 (configuration not stated) | 16.2% (inactive) |
| O=c1[nH]c(=O)c2ccccc2o1 | 7.04% (inactive) and -95.9% (active) |
| COc1cccc2c1C(=O)c1c(O)c3c(c(O)c1C2=O)CC(O)(C(=O)CO)CC3OC1CC(N)C(O)C(C)O1 (configuration not stated) | -89.5% (active) |
| CS(=O)(=O)c1ccc(-c2cnc(N)c(C(=O)Nc3ccccc3)n2)cc1 | -81.9% (active) |
| CC(=O)NC1=NN(C(C)=O)C(C)(c2ccccc2)S1 (configuration not stated) | -32.2% (inactive) |
| COc1cc2c(cc1OC)CN(CCc1ccc(NC(=O)c3cc(OC)c(OC)cc3NC(=O)c3cnc4ccccc4c3)cc1)CC2 | 1.38% (inactive) |
| CCc1cc2c(cc1N1CCC(N3CCOCC3)CC1)C(C)(C)c1[nH]c3cc(C#N)ccc3c1C2=O | 16.2% (inactive) |
| Cc1ccc2ccc3ccc(C)nc3c2n1 | -94.5% (active) |
| COc1ccccc1OC(=O)C(C)c1ccc(CC(C)C)cc1 (configuration not stated) | -39.2% (inactive) |
| CCOc1cc2ncc(C#N)c(Nc3ccc(F)c(Cl)c3)c2cc1NC(=O)/C=C/CN(C)C | -84.3% (active) |
| COc1cccc([C@H](O)C2CCN(CCc3ccc(F)cc3)CC2)c1OC | 11% (inactive) |

| Compound | activity change, negative = inhibition |
| --- | --- |
| N[C@@]1(C(=O)O)CC[C@H]2[C@H](C(=O)O)[C@H]21 | 6.82% (inactive) |
| O=C(C(c1ccccc1)c1ccccc1)N1CCN(CC(O)COc2cccc3ncccc23)CC1 (configuration not stated) | 10.1% (inactive) |
| CCNC(=O)[C@@H]1CCCN1C(=O)[C@H](CCCN=C(N)N)NC(=O)[C@H](CC(C)C)NC(=O)[C@@H](COC(C)(C)C)NC(=O)[C@H](Cc1ccc(O)cc1)NC(=O)[C@H](CO)NC(=O)[C@H](Cc1c[nH]c2ccccc12)NC(=O)[C@H](Cc1cnc[nH]1)NC(=O)C1CCC(=O)N1 (some centres not stated) | 9.62% (inactive) |
| OCC1OC(O)C(F)C(O)C1O (configuration not stated) | 8.12% (inactive) |
| COC(=O)N[C@H](C(=O)N1CC2(CC2)C[C@H]1c1ncc(-c2ccc3c(c2)C(F)(F)c2cc(-c4ccc5nc([C@@H]6[C@H]7CC[C@H](C7)N6C(=O)[C@@H](NC(=O)OC)C(C)C)[nH]c5c4)ccc2-3)[nH]1)C(C)C | -11.8% (inactive) |
| COc1ccc(-c2ccc3ncc4c(c3c2)n(-c2ccc(N3CCNCC3)c(C(F)(F)F)c2)c(=O)n4C)cn1 | -88.5% (active) |
| N#Cc1cc2c(OCC(O)CN3CCN(C(c4ccccc4)c4ccccc4)CC3)cccc2[nH]1 (configuration not stated) | -30% (inactive) |
| COc1cc([C@@H]2Oc3c(O)cc([C@H]4Oc5cc(O)cc(O)c5C(=O)[C@@H]4O)cc3[C@H]2CO)ccc1O | -10.5% (inactive) |
| COc1cc(NC(=O)c2ccccn2)ccc1Cl | 132% (inactive) |
| CCS(=O)(=O)Nc1ccc2[nH]c(O)c(C(=Nc3ccc(CN4CCCCC4)cc3)c3ccccc3)c2c1 | -88% (active) |
| O=C(O)CC(O)(CC(=O)O)C(=O)O | -79.3% (active) |
| Nc1ncnc2nc(-c3ccc(N4CCOCC4)nc3)cc(-c3cccc(Br)c3)c12 | -21.2% (inactive) and -9.62% (inactive) |
| C[N+]1(C)[C@@H]2CC(OC(=O)C(O)(c3cccs3)c3cccs3)C[C@H]1[C@@H]1O[C@@H]12 (some centres not stated) | 13.9% (inactive) |
| CCC[C@@H]1C[C@@H](C(=O)N[C@@H]([C@H]2O[C@H](SC)[C@H](O)[C@@H](O)[C@@H]2O)[C@@H](C)O)N(C)C1 | 0.0317% (inactive) |
| CCN(CC)Cc1ccc2cc(COC(=O)Nc3ccc(C(=O)NO)cc3)ccc2c1 | -81.2% (active) |
| CC(=O)O[C@@H]1CC2C(C)(C)C(=O)C=C[C@]2(C)C2CC[C@@]3(C)[C@H](c4ccoc4)OC(=O)[C@H]4O[C@]43[C@@]21C (some centres not stated) | 22.1% (inactive) |
| Oc1ccc([C@@H]2Oc3ccc(O)cc3[C@@H]3CCC[C@@H]32)cc1 | 6.56% (inactive) |
| CC1(C)C2CC[C@]3(C)C(C(=O)C=C4[C@@H]5C[C@@](C)(C(=O)O)CC[C@]5(C)CC[C@]43C)[C@@]2(C)CC[C@@H]1OC(=O)CCC(=O)O (some centres not stated) | 6.36% (inactive) |
| NCC[C@@H](O)C(=O)N[C@@H]1C[C@H](N)[C@@H](O[C@H]2O[C@H](CN)[C@@H](O)[C@H](O)[C@H]2O)[C@H](O)[C@H]1O[C@H]1O[C@H](CO)[C@@H](O)[C@H](N)C1O (some centres not stated) | 22.8% (inactive) |
| Fc1ccc2c(CCNCc3cccc(OCC(F)(F)C(F)F)c3)c[nH]c2c1 | 38.3% (inactive) |
| O=C(/C=C/c1ccccc1)c1ccc(O)cc1 | -8.89% (inactive) |
| O=c1c(-c2cc(O)c(O)c(O)c2)coc2cc(O)c(O)c(O)c12 | 8.75% (inactive) |
| CC(C)(C)NCC(O)COc1nsnc1N1CCOCC1 (configuration not stated) | -0.1% (inactive) |
| Cc1ccc(C(=O)c2cc(O)c(O)c([N+](=O)[O-])c2)cc1 | -80% (active) and 2.13% (inactive) |
| CC(=O)c1c(O)cc(O)cc1O | 6.7% (inactive) |
